AGP1-GFP MLPCN – modulators of AGP1-GFP expression in yeast TOR pathway, primary screen, cell-based, multiplex flow cytometry, S. cerevisiae, MLPCN library. 3 h; GFP as percent of DMSO wells. 0.02% of 320,000 active. GFP response vs DMSO, % at 10 µM;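 active means GFP response relative to DMSO above a set limit, near screen average plus 3 SD, cut at about 150% in these data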;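 further: median GFP channel fluorescence of the gated AGP1 strain per well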
MEP2 TOR yeast – modulators of MEP2-GFP levels in yeast, primary screen, S. cerevisiae, multiplex flow cytometry, MLPCN library; S. cerevisiae MEP2-GFP strain, 3 h; 100% = DMSO control level; GFP response vs DMSO, % at 10 µM; 0.51% of 330,000 active;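 active means GFP response versus DMSO above a set limit, roughly screen mean plus 3 SD, cut at about 180% in these data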;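 further: median GFP fluorescence of the barcode-gated MEP2-GFP cells per well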
Efflux pump inh – inhibitors of Candida efflux pumps in yeast, primary screen, S. cerevisiae, Nile Red, multiplex; inhibition, % at 10 µM; S. cerevisiae Candida pump triplex; AID 485275, 2010; 0.44% of 330,000 active;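 active means plate passing quality check with inhibition over a set limit, or well fluorescence over plate mean plus 4 SD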;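 further: Nile Red retained in pooled yeast measured as flow cytometry median fluorescence; higher means more Nile Red kept so more efflux inhibition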
CIT2-GFP yeast – modulators of CIT2-GFP expression in yeast, primary screen, S. cerevisiae, GFP fusion, multiplex flow cytometry, MLPCN library; S. cerevisiae CIT2-GFP strain, 3 h; 100 means same as DMSO wells; GFP response vs DMSO, % at 10 µM; 0.065% of 320,000 active; AID 2029, 2009;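 active means GFP response relative to DMSO above a set limit, near the screen mean plus 3 SD, cut at about 150% in these data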;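 further: ratio of well median GFP fluorescence to mean of DMSO wells on the plate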
LAP4-GFP MLPCN – modulators of LAP4-GFP expression in yeast, primary screen, S. cerevisiae, multiplex flow cytometry, MLPCN library. 3 h; median GFP as percent of DMSO wells. GFP response vs DMSO, % at 10 µM. 0.34% of 320,000 active;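 active means GFP response vs DMSO above a set limit, about the screen mean plus 3 SD, cut at about 150% in these data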
RPL19A TOR yeast – RPL19A-GFP expression modulators in yeast, primary screen, cell-based, S. cerevisiae, multiplex flow cytometry, MLPCN | S. cerevisiae RPL19A-GFP strain, 3 h; stronger effect = lower value | percent response vs DMSO, % at 10 µM | 0.3% of 330,000 active | AID 2025, 2009;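 active means percent response vs DMSO below 50%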;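 further: median channel GFP fluorescence of the barcoded RPL19A-GFP strain; lower means less RPL19A-GFP as with rapamycin TOR inhibition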
LAP4-GFP pick2 – LAP4-GFP expression modulators in yeast, confirmation, cell-based, second cherry pick, flow cytometry; shares compounds with LAP4-GFP MLPCN; S. cerevisiae LAP4-GFP strain, 3 h; GFP response vs DMSO, % at 10 µM; 20% of 590 active;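 active means GFP signal as percent of the solvent control above about 150%, meaning raised reporter expression, limit read from the data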
MEP2-GFP pick2 – modulators of MEP2-GFP levels in yeast, confirmation, S. cerevisiae, flow cytometry GFP, second cherry picks; shares compounds with LAP4-GFP MLPCN; S. cerevisiae MEP2-GFP strain, 3 h; GFP response vs DMSO, % at 10 µM; 10% of 590 active; AID 2622, 2010;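 active means GFP signal above 150% of the solvent control wells, that is a rise of more than half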;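 further: median channel GFP fluorescence of all gated yeast cells per well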
RPL19A GFP CP2 – RPL19A-GFP modulators in TOR pathway yeast, confirmation, cell-based, S. cerevisiae, flow cytometry, second cherry pick. shares compounds with LAP4-GFP MLPCN. S. cerevisiae RPL19A-GFP strain, 3 h; stronger effect = lower value; 100% means same as DMSO wells. GFP response vs DMSO, % at 10 µM. 3% of 590 active. AID 2623, 2010;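 active means under 65% GFP response relative to DMSO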;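 further: median GFP channel fluorescence per well over the all cells gate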
CIT2-GFP pick2 – modulators of CIT2-GFP expression in yeast, confirmation, flow cytometry, second cherry pick, single plex. shares compounds with LAP4-GFP MLPCN. S. cerevisiae CIT2-GFP strain, 3 h; DMSO control wells read 100%. GFP response vs DMSO, % at 10 µM. 8% of 590 active;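 active means GFP response vs DMSO above about 150%, limit read from the data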;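 further: median green fluorescence per well over all gated yeast cells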
AGP1 GFP CP2 – AGP1-GFP expression modulators, hit retest, confirmation, cell-based, flow cytometry, S. cerevisiae, cherry pick set 2; shares compounds with LAP4-GFP MLPCN; S. cerevisiae AGP1-GFP strain, 3 h; percent response vs DMSO, % at 10 µM; 590 tested, under 10 active;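 active means over 150 percent of DMSO response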;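 further: median GFP channel fluorescence over all cells without mother daughter split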
s288c autofluor – compound autofluorescence in yeast s288c, dose response, artefact control for yeast TOR pathway GFP screen, s288c strain; S. cerevisiae s288c, 520 nm autofluorescence, flow cytometry, 3 h; stronger effect = higher value; zero means same as solvent-only cells; 610 tested, under 10 active; shares compounds with LAP4-GFP MLPCN; fluorescence change (kMESF span) at 33 µM;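 active means fluorescence span over the dose series, or activity score, above about 33, limit read from the data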
Yeast autofl DR – autofluorescence of compounds in yeast s288c, dose response, artefact control for yeast TOR pathway GFP screen, primary hits, KU SAR, s288c parental | shares compounds with LAP4-GFP MLPCN | S. cerevisiae s288c parental, compound autofluorescence, flow cytometry, 3 h | fluorescence change (span) at 33 µM | 110 tested, under 10 active | AID 488829, 2010;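 active means fluorescence change span, or the activity score built from it, above 25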
TORC1 bypass – wild-type yeast growth inhibition sparing TORC1 bypass cells, mechanism study for yeast TOR pathway GFP screen, BY4741 wild type, TORC1 bypass strain; AID 504456, 2011; S. cerevisiae BY4741 spot growth rating, 48-72 h; stronger effect = lower value; growth rating (0-3) at 30 µM; 120 tested, under 10 active; shares compounds with LAP4-GFP MLPCN;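 active means growth rating at most 1 for wild type yeast while the TORC1 bypass strain still grows fully, rated 3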
Of the large screens only hits and unclear results are named; the others gave an inactive call (follow-up assays come after a bar, where shown). Hits are enriched below; roughly 1.3% of the tested compounds scored in any of these assays.

O=C(Nc1nc(-c2ccccn2)cs1)C1COc2ccccc2O1 (stereo not given)	LAP4-GFP MLPCN 162 | LAP4-GFP pick2 inactive | MEP2-GFP pick2 inactive | RPL19A GFP CP2 inactive | CIT2-GFP pick2 inactive | AGP1 GFP CP2 inactive | s288c autofluor inactive | Yeast autofl DR inactive | TORC1 bypass inactive
O=[N+]([O-])c1ccc(Cl)c2cccnc12	none
Cc1cccc(C(=O)NCC(=O)N2CCC2)c1	AGP1-GFP MLPCN 447.0, MEP2 TOR yeast active, CIT2-GFP yeast active, LAP4-GFP MLPCN active | LAP4-GFP pick2 inactive | MEP2-GFP pick2 inactive | RPL19A GFP CP2 inactive | CIT2-GFP pick2 inactive | AGP1 GFP CP2 inactive
COc1ccc(N=Cc2nc(-c3ccccc3)oc2OC(=O)c2ccccc2)cc1	none | s288c autofluor inactive
CCc1ccc(N(C(C)=O)c2nc(CCl)cs2)cc1	none
CC(C)CCC1(C)NC(=O)N(CC(=O)NCC(=O)Nc2ccc(F)c(F)c2F)C1=O (stereo not given)	none
O=C(Nc1nc(-c2ccccc2)cs1)C1COc2ccccc2O1 (stereo not given)	none
O/C=c1\ccc2cccc3nc(C(F)(F)F)nc1c23	MEP2 TOR yeast 233.1, Efflux pump inh 3.0, CIT2-GFP yeast 241.6, LAP4-GFP MLPCN 172.7 | s288c autofluor inactive
CC(=O)Oc1oc(-c2ccccc2)nc1C=Nc1ccccc1	none | s288c autofluor inactive
O=C(Nc1ccc(N2CCOCC2)nc1)c1ccccc1Cl	none
O=C(Cn1cc(/C=C\[N+](=O)[O-])c2ccccc21)Nc1ccccc1	none
COc1cc2c(cc1/C=C/C(=O)O)OC(C)C2 (stereo not given)	none
CC(=O)Nc1ccc(C(=O)COC(=O)C2CC3CCCC(C2)C3=O)cc1 (stereo not given)	none
Cc1nccn1C[C@@H]1CCc2c(c3ccccc3n2C)C1=O	none
CC(C)(C)c1ccc(C(=O)N2CCCC2c2cccs2)cc1 (stereo not given)	none
Cc1ccc(NC(=O)CN(C)C(=O)c2ccc(Sc3nncn3C)c([N+](=O)[O-])c2)cc1	none
CC(=O)Oc1ccc2c(c1)Oc1cc(OC(C)=O)ccc1C21OC(=O)c2ccccc21	MEP2 TOR yeast 230.2, CIT2-GFP yeast 164.1, LAP4-GFP MLPCN 206.4 | LAP4-GFP pick2 inactive | MEP2-GFP pick2 174.7 | RPL19A GFP CP2 inactive | CIT2-GFP pick2 403.3 | AGP1 GFP CP2 inactive
Cc1cc(C2CCCCC2)n(O)c(=O)c1	LAP4-GFP MLPCN 191.8 | LAP4-GFP pick2 187.4 | MEP2-GFP pick2 inactive | RPL19A GFP CP2 inactive | CIT2-GFP pick2 inactive | AGP1 GFP CP2 inactive | s288c autofluor inactive
COc1ccc(CN2C(=O)C(C)Nc3ncnc(N4CCOCC4)c32)cc1 (stereo not given)	none
C[C@@H]1CN([C@@H](C)CO)C(=O)c2cc(NS(=O)(=O)c3ccc(Cl)cc3)ccc2O[C@H]1CN(C)Cc1ccncc1	none
CCOC(=O)C1CCN(c2cc(=O)n(C3CCCCC3)c(=O)[nH]2)CC1	none
CNc1ccc(/C=C/C(=O)c2cccc3ccccc23)cc1[N+](=O)[O-]	none
COc1ccc(/C=C/c2ccc3c(Br)ccc(O)c3n2)cc1	none
O=C1[C@@H]2[C@H]3CC[C@H](C3)[C@@H]2C(=O)N1O	none
CCOC(=O)c1ccc(N=Cc2nc(-c3ccccc3)oc2OC(C)=O)cc1	LAP4-GFP MLPCN 207.6 | s288c autofluor inactive
CC1(c2ccccc2)ON(c2ccccc2C(F)(F)F)C1=O (stereo not given)	none | LAP4-GFP pick2 inactive | MEP2-GFP pick2 inactive | RPL19A GFP CP2 inactive | CIT2-GFP pick2 inactive | AGP1 GFP CP2 inactive | s288c autofluor inactive
Cc1cc(C(=O)Nc2nc(-c3ccccn3)cs2)ccc1[N+](=O)[O-]	LAP4-GFP MLPCN 160 | s288c autofluor inactive | Yeast autofl DR inactive | TORC1 bypass inactive
CC(Oc1ccc(Br)cc1)C(=O)Nc1nc(-c2ccccn2)cs1 (stereo not given)	LAP4-GFP MLPCN 168 | s288c autofluor inactive | Yeast autofl DR inactive | TORC1 bypass inactive
Cc1ccccc1N1C(=O)C(Cl)=C(N2CCN(c3ccccc3)CC2)C1=O	none (no result: AGP1-GFP MLPCN) | s288c autofluor inactive
O=C(CCNC(=O)N1CCn2c1nc1ccccc12)NCc1ccc(F)cc1	none | LAP4-GFP pick2 inactive | MEP2-GFP pick2 inactive | RPL19A GFP CP2 inactive | CIT2-GFP pick2 inactive | AGP1 GFP CP2 inactive
